In all, about 5,500 compounds went through this assay and about 2,000 (36%) were called active. About 18% were inconclusive and are not listed. Rule as the data show it: active = normalized growth mostly below about 0.91 (no sharp cut-off); inconclusive = no clear call, values can overlap the other calls; inactive = mostly above about 0.92. Some of the results follow.
Test: chemical genetic growth profiling, strain panel (AID 1159580);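 also: tested at 20 µM; growth read once vehicle control cultures reached saturation at 30 °C; 1 = growth at the plate median or of vehicle wells; lower values mean less growth of the strain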
Settings: growth OD

Measured: normalized growth

CC(=O)OCC1=C(C(=O)O)N2C(=O)[C@@H](NC(=O)CSc3ccncc3)[C@H]2SC1
inactive: S. cerevisiae deletion strains, locus YJR043C, strain POL32, hits give low values 0.959 | S. cerevisiae deletion strains, locus YJR066W, strain TOR1, hits give low values 0.987 | S. cerevisiae deletion strains, locus YKL009W, strain mrt4, hits give low values 1 | S. cerevisiae deletion strains, locus YKL068W, hits give low values 0.982 | S. cerevisiae deletion strains, locus YKL085W, strain MDH1 (second series), hits give low values 0.975 | S. cerevisiae deletion strains, locus YKL085W, strain MDH1, hits give low values 0.975 | S. cerevisiae deletion strains, locus YKL160W, strain elf1, hits give low values 1.03 | S. cerevisiae deletion strains, locus YKR001C, strain vps1, hits give low values 0.994 | S. cerevisiae deletion strains, locus YKR026C, strain gcn3, hits give low values 1.03 | S. cerevisiae deletion strains, locus YKR091W, strain srl3, hits give low values 1.02 | S. cerevisiae deletion strains, locus YLL001W, strain dnm1, hits give low values 1.02 | S. cerevisiae deletion strains, locus YLL026W, hits give low values 1.01 | S. cerevisiae deletion strains, locus YLL041C, strain sdh2, hits give low values 1.02 | S. cerevisiae deletion strains, locus YLR027C, strain aat2, hits give low values 1.02 | S. cerevisiae deletion strains, locus YLR039C, strain RIC1, hits give low values 0.981 | S. cerevisiae deletion strains, locus YLR058C, strain SHM2, hits give low values 0.985 | S. cerevisiae deletion strains, locus YLR102C, strain apc9, hits give low values 0.988 | S. cerevisiae deletion strains, locus YLR113W, strain HOG1, hits give low values 0.974 | S. cerevisiae deletion strains, locus YLR221C, strain rsa3, hits give low values 1.03 | S. cerevisiae deletion strains, locus YLR258W, strain gsy2, hits give low values 1.01 | S. cerevisiae deletion strains, locus YLR262C, strain YPT6 (second series), hits give low values 1.07 | S. cerevisiae deletion strains, locus YLR262C, strain YPT6, hits give low values 0.926 | S. cerevisiae deletion strains, locus YLR268W, strain sec22, hits give low values 0.957 | S. cerevisiae deletion strains, locus YLR320W, strain mms22, hits give low values 1 | S. cerevisiae deletion strains, locus YLR330W, strain CHS5, hits give low values 0.98 | S. cerevisiae deletion strains, locus YLR342W, strain FKS1 (second series), hits give low values 0.986 | S. cerevisiae deletion strains, locus YLR342W, strain FKS1, hits give low values 1.03 | S. cerevisiae deletion strains, locus YLR357W, strain rsc2, hits give low values 1.05 | S. cerevisiae deletion strains, locus YLR370C, strain arc18, hits give low values 1.01 | S. cerevisiae deletion strains, locus YLR371W, strain rom2, hits give low values 0.994 | S. cerevisiae deletion strains, locus YLR384C, strain iki3, hits give low values 1.04 | S. cerevisiae deletion strains, locus YLR418C, strain cdc73, hits give low values 1.05 | S. cerevisiae deletion strains, locus YML016C, strain PPZ1, hits give low values 0.987 | S. cerevisiae deletion strains, locus YML032C, strain rad52, hits give low values 0.992 | S. cerevisiae deletion strains, locus YML120C, strain ndi1, hits give low values 1.03 | S. cerevisiae deletion strains, locus YML124C, strain tub3, hits give low values 0.994 | S. cerevisiae deletion strains, locus YMR058W, strain fet3, hits give low values 1.01 | S. cerevisiae deletion strains, locus YMR078C, strain ctf18, hits give low values 0.987 | S. cerevisiae deletion strains, locus YMR125W, strain sto1, hits give low values 1.02 | S. cerevisiae deletion strains, locus YMR129W, hits give low values 1.02 | S. cerevisiae deletion strains, locus YMR205C, strain PFK2, hits give low values 1.02 | S. cerevisiae deletion strains, locus YMR223W, strain ubp8, hits give low values 1.01 | S. cerevisiae deletion strains, locus YMR231W, strain pep5, hits give low values 1.01 | S. cerevisiae deletion strains, locus YMR263W, strain SAP30, hits give low values 1 | S. cerevisiae deletion strains, locus YMR307W, strain GAS1, hits give low values 0.972 | S. cerevisiae deletion strains, locus YNL067W, strain RPL9B, hits give low values 1.01 | S. cerevisiae deletion strains, locus YNL071W, strain lat1, hits give low values 1.01 | S. cerevisiae deletion strains, locus YNL183C, strain NPR1, hits give low values 0.924 | S. cerevisiae deletion strains, locus YNL209W, strain ssb2, hits give low values 1.02 | S. cerevisiae deletion strains, locus YNL233W, strain BNI4, hits give low values 1.02 | S. cerevisiae deletion strains, locus YNL248C, strain rpa49, hits give low values 1.02 | S. cerevisiae deletion strains, locus YNL250W, strain rad50, hits give low values 0.99 | S. cerevisiae deletion strains, locus YNL271C, strain bni1, hits give low values 1 | S. cerevisiae deletion strains, locus YNL298W, strain CLA4, hits give low values 0.992 | S. cerevisiae deletion strains, locus YNL307C, strain MCK1, hits give low values 0.993 | S. cerevisiae deletion strains, locus YNL322C, strain KRE1 (second series), hits give low values 1.03 | S. cerevisiae deletion strains, locus YNL322C, strain KRE1, hits give low values 0.997 | S. cerevisiae deletion strains, locus YNR049C, strain mso1, hits give low values 1.02 | S. cerevisiae deletion strains, locus YNR052C, strain pop2, hits give low values 0.991 | S. cerevisiae deletion strains, locus YOL012C, strain htz1 0.881 | S. cerevisiae deletion strains, locus YOL147C, strain pex11, hits give low values 1 | S. cerevisiae deletion strains, locus YOR001W, strain rrp6, hits give low values 1.04 | S. cerevisiae deletion strains, locus YOR061W, strain CKA2, hits give low values 0.969 | S. cerevisiae deletion strains, locus YOR069W, strain VPS5, hits give low values 0.985 | S. cerevisiae deletion strains, locus YOR070C, strain gyp1, hits give low values 1.01 | S. cerevisiae deletion strains, locus YOR080W, strain dia2, hits give low values 1.05 | S. cerevisiae deletion strains, locus YOR083W, strain WHI5, hits give low values 1.05 | S. cerevisiae deletion strains, locus YOR106W, strain vam3, hits give low values 1.05 | S. cerevisiae deletion strains, locus YOR136W, strain idh2, hits give low values 0.983 | S. cerevisiae deletion strains, locus YOR144C, strain elg1, hits give low values 0.985 | S. cerevisiae deletion strains, locus YOR184W, strain ser1, hits give low values 0.995 | S. cerevisiae deletion strains, locus YOR231W, strain MKK1, hits give low values 0.985 | S. cerevisiae deletion strains, locus YOR265W, strain rbl2, hits give low values 1.02 | S. cerevisiae deletion strains, locus YOR270C, strain vph1, hits give low values 1.07 | S. cerevisiae deletion strains, locus YOR290C, strain snf2, hits give low values 0.998 | S. cerevisiae deletion strains, locus YOR316C, strain cot1, hits give low values 0.981 | S. cerevisiae deletion strains, locus YPL051W, strain arl3, hits give low values 1.04 | S. cerevisiae deletion strains, locus YPL078C, strain atp4, hits give low values 1.05 | S. cerevisiae deletion strains, locus YPL106C, strain sse1, hits give low values 1.02 | S. cerevisiae deletion strains, locus YPL240C, strain hsp82, hits give low values 1.02 | S. cerevisiae deletion strains, locus YPL241C, strain CIN2, hits give low values 0.988 | S. cerevisiae deletion strains, locus YPL256C, strain CLN2, hits give low values 1.01 | S. cerevisiae deletion strains, locus YPR119W, strain clb2, hits give low values 0.982 | S. cerevisiae deletion strains, locus YPR141C, strain kar3, hits give low values 0.991 | S. cerevisiae deletion strains, locus YPR163C, strain tif3, hits give low values 0.991 | S. cerevisiae deletion strains, locus YPR167C, strain met16, hits give low values 1 | S. cerevisiae deletion strains, strain wtn01, hits give low values 0.995 | S. cerevisiae strains, strain wild type, hits give low values 0.982

Source: PubChem BioAssay AID1159580 (chemical genetic matrix, 2015)
